Reference: PubChem BioAssay (NCATS)
Records with an inconclusive call do not appear. Calls of active or inactive are those of the source. Unless noted, the call rests on the fitted dose curve; in most records, active means well fitted curve in the direction sought with a large enough effect; inconclusive means small, poorly fitted or top-dose-only effect, or another doubt; inactive means no such curve, though single readings can be large; an effect the other way counts as inactive or inconclusive.

Columns and labels:
[1] = qHTS for Inhibitors of the Functional Ribonucleoprotein Complex (vRNP) of Lassa (LASV) Arenavirus: Viability assay - alamar blue signal for LASV Primary Screen (AID 1347083; calls by dose curve; tested in HEK293 reporter line; further: nearly all actives have a fitted effect of over 80% in size)
[2] = qHTS for Inhibitors of the Functional Ribonucleoprotein Complex (vRNP) of Lymphocytic Choriomeningitis Arenaviruses (LCMV): Viability assay - alamar blue signal for LCMV Primary Screen (AID 1347085; calls by dose curve; tested in HEK293 reporter line; further: nearly all actives have a fitted effect of over 80% in size)
[3] = molecular target: Nucleoprotein (Lymphocytic choriomeningitis virus (strain Armstrong)) (UniProt P09992); test: qHTS for Inhibitors of the Functional Ribonucleoprotein Complex (vRNP) of Lymphocytic Choriomeningitis Arenaviruses (LCMV): LCMV Primary Screen - GLuc reporter signal (AID 1347086; calls by dose curve; further: nearly all actives have a fitted effect of over 70% in size)
Chain of Nucleoprotein (Lymphocytic choriomeningitis virus (strain Armstrong)) (P09992 whole entry, looked up): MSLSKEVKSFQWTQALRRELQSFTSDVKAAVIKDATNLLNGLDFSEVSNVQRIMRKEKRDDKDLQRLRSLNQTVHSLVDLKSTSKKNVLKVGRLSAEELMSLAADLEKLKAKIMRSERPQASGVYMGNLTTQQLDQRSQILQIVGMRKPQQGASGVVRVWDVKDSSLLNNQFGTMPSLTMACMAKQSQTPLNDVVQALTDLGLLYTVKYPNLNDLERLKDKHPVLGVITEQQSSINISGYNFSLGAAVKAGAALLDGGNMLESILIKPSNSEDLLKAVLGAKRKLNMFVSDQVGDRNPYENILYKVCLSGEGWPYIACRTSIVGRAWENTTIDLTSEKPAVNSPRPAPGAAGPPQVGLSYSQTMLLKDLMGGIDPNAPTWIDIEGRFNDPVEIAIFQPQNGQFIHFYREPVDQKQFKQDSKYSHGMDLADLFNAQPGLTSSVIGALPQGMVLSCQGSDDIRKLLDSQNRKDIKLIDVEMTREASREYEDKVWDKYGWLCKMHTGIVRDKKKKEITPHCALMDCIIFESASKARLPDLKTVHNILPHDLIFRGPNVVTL

[4] = qHTS of pediatric cancer cell lines to identify multiple opportunities for drug repurposing: Primary screen for TC32 cells (AID 1347089); further: nearly all actives have a fitted effect of over 60% in size
How it was run: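 Measured quantity: luminescence from CellTiter-Glo, reflecting metabolically active TC32 cells following 48 h of compound. Curves came straight from multi-point titrations, with 8 or 11 points in primary and 11 in confirmatory screening.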

[5] = qHTS of pediatric cancer cell lines to identify multiple opportunities for drug repurposing: Primary screen for A673 cells (AID 1347092); further: nearly all actives have a fitted effect of over 45% in size
How it was run: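 Cells are plated, rested 5 h, dosed by pintool, incubated 48 h, then lysed with CellTiter-Glo and read by luminescence. DMSO is the neutral control; bortezomib at 2.3 uM final is the positive control.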

[6] = qHTS of pediatric cancer cell lines to identify multiple opportunities for drug repurposing: Primary screen for SK-N-MC cells (AID 1347093)
How it was run: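 Metabolically active cells were quantified by ATP-dependent luminescence (CellTiter-Glo, 15 min at room temperature) following 48 h treatment. Cells had been plated at 500-1,000 per well and settled for 5 h beforehand.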

[7] = qHTS of pediatric cancer cell lines to identify multiple opportunities for drug repurposing: Primary screen for NB-EBc1 cells (AID 1347095)
How it was run: (§1)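 Phenotypic viability qHTS, 48 h compound exposure, CellTiter-Glo luminescence read-out; multi-concentration dosing so that potency and efficacy derive directly from the primary screen's curves.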

[8] = qHTS of pediatric cancer cell lines to identify multiple opportunities for drug repurposing: Primary screen for U-2 OS cells (AID 1347096); further: nearly all actives have a fitted effect of over 50% in size
How it was run: (§2)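 Cells (500-1,000/well) in growth media were settled 5 h at 37 degrees C, then given compounds for 48 h. Viability was read as CellTiter-Glo luminescence. Primary runs used MIPE at 11 points (0.78 nM-46 µM) and NPC at 8 points (0.59 nM-46 µM); follow-ups used 11 points.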

[9] = qHTS of pediatric cancer cell lines to identify multiple opportunities for drug repurposing: Primary screen for NB1643 cells (AID 1347099); further: nearly all actives have a fitted effect of over 50% in size
How it was run: as §1

[10] = qHTS of pediatric cancer cell lines to identify multiple opportunities for drug repurposing: Primary screen for LAN-5 cells (AID 1347100)
How it was run: as §2

[11] = qHTS of pediatric cancer cell lines to identify multiple opportunities for drug repurposing: Primary screen for DAOY cells (AID 1347090); further: nearly all actives have a fitted effect of over 55% in size
How it was run: (§3)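 Eight- or eleven-point concentration series, 48 h treatment at 37 degrees C in growth media; readout CellTiter-Glo luminescence. Potency and efficacy were taken from the concentration-response curves.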

[12] = qHTS of pediatric cancer cell lines to identify multiple opportunities for drug repurposing: Primary screen for SJ-GBM2 cells (AID 1347091)
How it was run: as §3

[13] = qHTS of pediatric cancer cell lines to identify multiple opportunities for drug repurposing: Primary screen for BT-37 cells (AID 1347094)
How it was run: as §1

[14] = qHTS of pediatric cancer cell lines to identify multiple opportunities for drug repurposing: Primary screen for Saos-2 cells (AID 1347097); further: nearly all actives have a fitted effect of over 40% in size
How it was run: as §1

[15] = qHTS of pediatric cancer cell lines to identify multiple opportunities for drug repurposing: Primary screen for SK-N-SH cells (AID 1347098); further: nearly all actives have a fitted effect of over 65% in size
How it was run: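 Cells (500-1,000/well) rested 5 h, then received compounds for 48 h; metabolically active cells were measured by CellTiter-Glo luminescence. Final concentrations spanned up to 46 µM (MIPE, 11-point) or 0.59 nM-46 µM (NPC, 8-point) in primary screens, 11-point in follow-ups.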

Measured: Potency
Potency means the concentration at half of the fitted maximal effect.

COc1cccc2nc(-c3cccs3)nc(NN3C(=O)C=C(C)C3=O)c12
active: [1] 2.73 µM | [2] 6.11 µM | [3] 7.69 µM

Cc1cc(Nc2cc(N3CCN(C)CC3)nc(C=Cc3ccccc3)n2)n[nH]1
active: [1] 8.85 µM | [2] 31.4 µM

CCNC(=O)CC1N=C(c2ccc(Cl)cc2)c2cc(OC)ccc2-n2c(C)nnc21 (stereo not given)
inactive: [4] | [8]
active: [1] 7.69 µM | [2] 1.53 µM | [3] 2.43 µM | [5] 2.96 µM | [6] 2.96 µM | [7] 20.9 µM | [9] 14.8 µM | [10] 10.5 µM

CN(C)CCCNC(=O)c1ccc(-c2cc(O)c3ncccc3c2)cc1
active: [1] 38.5 µM | [2] 19.3 µM

COC(=O)Nc1ccc(-c2nc(N3CCOCC3)c3cnn(C4CCN(C(=O)OC)CC4)c3n2)cc1
inactive: [1] | [2] | [3]

O=C(Nc1ccc(Oc2ccc(Cl)cc2)c(Cl)c1)c1cc(I)cc(I)c1O
inactive: [1] | [2] | [3]

O=C(C=Cc1cccc(S(=O)(=O)Nc2ccccc2)c1)NO
inactive: [3]
active: [1] 25 µM | [2] 39.5 µM

COc1cc2ncn(-c3cc(OCc4ccccc4C(F)(F)F)c(C(N)=O)s3)c2cc1OC
active: [1] 1.72 µM | [2] 1.72 µM | [3] 1.72 µM

CCNC(=O)C[C@@H]1N=C(c2ccc(Cl)cc2)c2cc(OC)ccc2-n2c(C)nnc21
active: [1] 3.06 µM | [2] 1.22 µM | [3] 1.22 µM | [11] 5.9 µM | [12] 5.9 µM | [5] 0.59 µM | [6] 1.32 µM | [13] 7.69 µM | [7] 10.5 µM | [14] 4.69 µM | [9] 1.05 µM | [10] 2.35 µM

Cc1cc2c(F)c(Oc3ncnn4cc(OC[C@@H](C)O)c(C)c34)ccc2[nH]1
active: [1] 24.3 µM | [3] 13.7 µM

CC1(O)CC(c2nc(-c3ccc4ccc(-c5ccccc5)nc4c3)c3c(N)nccn23)C1 (stereo not given)
active: [1] 5.44 µM | [2] 3.85 µM

Cc1cccc(Nc2nc(N[C@@H]3CCCC[C@H]3N)ncc2C(N)=O)c1
inactive: [2] | [3]
active: [1] 4.85 µM

Cc1ccccc1-n1c(Cn2ncc3c(N)ncnc32)nc2cccc(C)c2c1=O
inactive: [8]
active: [1] 0.485 µM | [2] 0.137 µM | [3] 0.193 µM | [4] 7.39 µM | [12] 0.0074 µM | [6] 0.0132 µM | [7] 0.0935 µM | [14] 0.0083 µM

O=C(NCCCNc1nc(Nc2cccc(NC(=O)N3CCCC3)c2)ncc1I)c1cccs1
active: [1] 3.85 µM | [2] 34.3 µM
inactive: [3]

COc1cccc2cc(-c3nc(C4CCC(C(=O)O)CC4)n4ncnc(N)c34)[nH]c12 (stereo not given)
active: [1] 0.611 µM | [2] 1.72 µM | [3] 3.06 µM

CCOC(=O)Nc1ccc(NCc2ccc(F)cc2)cc1N
active: [1] 5.44 µM | [2] 1.37 µM | [3] 1.53 µM | [5] 18.7 µM
not listed: [6] | [9] | [10] | [15]
inactive: all other assays above

Cc1cn2c(-c3cn[nH]c3)cnc2c(Nc2ccc(C(=O)N3CCNCC3)cc2F)n1
active: [1] 3.85 µM | [2] 1.93 µM | [3] 2.73 µM

CC(C)CC(=O)Nc1n[nH]c2c1CN(C(=O)C1CCN(C)CC1)C2(C)C
inactive: [1] | [2] | [3]

CC(C)[C@H](CO)Nc1nc(Nc2ccc(C(=O)O)c(Cl)c2)c2ncn(C(C)C)c2n1
active: [1] 0.217 µM | [2] 3.85 µM
inactive: [3]

Cn1cc(-c2[nH]c3cc(NC(=O)[C@H](N)C4CCCCC4)cc4c3c2C=NNC4=O)cn1
active: [1] 3.43 µM | [2] 4.85 µM | [3] 2.73 µM

Cc1ccc(N)cc1O
inactive: [3]

O=C(O)c1ccc(O)c2ncc(N3CCOCC3)cc12
active: [2] 48.5 µM

O=C(Oc1ccc([N+](=O)[O-])cc1)N1CCN(Cc2cccc(Oc3ccccc3)c2)CC1
active: [1] 24.3 µM | [3] 6.85 µM | [5] 18.7 µM | [6] 18.7 µM
inactive: [4] | [12] | [13] | [7] | [8] | [10]

CC(C)(C)c1[nH]cnc1C=c1[nH]c(=O)c(=Cc2ccccc2)[nH]c1=O
active: [2] 0.0079 µM | [3] 0.0314 µM

Nc1ccc([N+](=O)[O-])cc1O
inactive: [2] | [3]

COC(=O)c1ccc2c(C(=Nc3ccc(N(C)C(=O)CN4CCN(C)CC4)cc3)c3ccccc3)c(O)[nH]c2c1
inactive: [3]
active: [2] 27.3 µM

Clc1ccc(C(c2ccc(Cl)cc2)n2cc[n+](CC(OCc3ccc(Cl)cc3Cl)c3ccc(Cl)cc3Cl)c2)cc1 (stereo not given)
active: [3] 15.3 µM

O=C(Nc1cc(C(F)(F)F)cc(C(F)(F)F)c1)c1cc(Cl)ccc1O
active: [2] 2.43 µM

COc1cc2c(Oc3ccc4[nH]c(C)cc4c3F)ncnc2cc1OCCCN1CCCC1
inactive: [2] | [3]

C=CCC1=C(C)C(OC(=O)C2C(C=C(C)C)C2(C)C)CC1=O (stereo not given)
inactive: [1] | [4] | [15]
active: [12] 30.6 µM | [5] 48.6 µM | [6] 38.6 µM | [7] 68.6 µM

CCCCCCCCCCCCCCCC[N+](C)(C)C
active: [11] 13.3 µM | [5] 4.22 µM | [6] 5.31 µM | [13] 15.5 µM | [15] 17.2 µM | [10] 23.7 µM

c1ccc2c(-c3cnn4cc(-c5ccc(N6CCNCC6)cc5)cnc34)ccnc2c1
inactive: [3]

Cc1c(C(=O)Nc2cccc(C(F)(F)F)c2)cc(-c2ccccc2)n1CCCN1CCOCC1
inactive: [4]
active: [12] 18.7 µM | [5] 11.8 µM | [6] 13.2 µM | [13] 27.3 µM | [7] 18.7 µM | [14] 18.7 µM | [9] 23.5 µM | [10] 18.7 µM

Nc1ccc([N+](=O)[O-])cc1
not listed: [1] | [2] | [3] | [12] | [13]
inactive: all other assays above

C=CCON=C(C[C@H]1O[C@@H]2O[C@]3(C)CC[C@@H]4[C@H](C)CC[C@@H]([C@H]1C)[C@@]24OO3)[C@H]1O[C@@H]2O[C@]3(C)CC[C@H]4[C@H](C)CC[C@@H]([C@@H]1C)[C@@]24OO3
inactive: [8] | [14] | [15]
active: [12] 0.372 µM | [6] 0.332 µM | [7] 0.372 µM | [9] 0.833 µM | [10] 0.469 µM

COc1cc2c(cc1OC)CN(CCc1ccc(NC(=O)c3cccc4c(=O)c5cccc(OC)c5[nH]c34)cc1)CC2
inactive: [2] | [3]

COc1ccc(C(c2ccc(OC)cc2)C(Cl)(Cl)Cl)cc1
active: [12] 21.5 µM | [5] 38.2 µM | [6] 42.8 µM | [7] 13.5 µM | [14] 30.3 µM | [15] 49.8 µM | [9] 42.8 µM
inactive: [2] | [3] | [4]

CN1[C@H]2CC(O)C[C@H]1[C@H]1O[C@H]12 (stereo not given in full)
active: [1] 27.3 µM | [12] 9.35 µM | [5] 18.7 µM | [6] 9.35 µM | [14] 13.2 µM | [9] 20.9 µM
inactive: [4] | [8]

CC(C)(O)C(=O)Nc1ccc([N+](=O)[O-])c(C(F)(F)F)c1
inactive: [4] | [7] | [8] | [14]
active: [11] 18.7 µM | [5] 11.8 µM | [6] 0.935 µM | [9] 5.9 µM

COc1cc2ncnc(Nc3ccc(F)c(Cl)c3)c2cc1NC(=O)C=CCN1CCCCC1
inactive: [2] | [3]

C[C@@H](Oc1cc(-n2cnc3ccc(CN4CCN(C)CC4)cc32)sc1C(N)=O)c1ccccc1C(F)(F)F
inactive: [2] | [3]

CCOc1cc(C=C2C(=O)N(c3ccccc3)N=C2C)cc(Cl)c1OCC(=O)OC
active: [2] 7.69 µM

S=C(SSC(=S)N1CCCCC1)N1CCCCC1
active: [4] 0.938 µM | [11] 0.0266 µM | [5] 0.0266 µM | [6] 0.0376 µM | [14] 0.0376 µM | [9] 0.0944 µM | [10] 0.168 µM

C=C[C@@H]1CN2CCC1C[C@@H]2[C@@H](O)c1ccnc2ccccc12 (stereo not given in full)
inactive: [4] | [8]
active: [3] 38.5 µM | [5] 18.7 µM | [6] 9.35 µM | [14] 26.4 µM | [15] 30.4 µM | [9] 10.5 µM

c1ccc2c(CCNc3ccc(Nc4ccncc4)cc3)c[nH]c2c1
active: [2] 17.2 µM | [3] 21.7 µM

CC=C(C)C(=O)O[C@H]1C(C)=C2[C@@H]3OC(=O)[C@@](C)(O)[C@@]3(O)[C@@H](OC(=O)CCC)C[C@](C)(OC(C)=O)[C@@H]2[C@@H]1OC(=O)CCCCCCC
active: [1] 0.769 µM | [11] 0.469 µM | [12] 0.0418 µM | [5] 0.0235 µM | [6] 0.0187 µM | [13] 0.0172 µM | [7] 0.118 µM | [8] 296 nM | [14] 0.0743 µM | [9] 0.0662 µM | [10] 0.0418 µM
